Experimental data as given in PubChem BioAssay AID602393 (Broad Institute, 2012).
Hit rate of the full screen: of about 350,000 compounds, about 7,000 (2%) were called active. Only a selection was taken, and actives are over-represented in it overall. Unmarked numbers belong to inactive results. Rule as the data show it: active = activation above about 40%; inconclusive = no clear call, values can overlap the other calls; inactive = below that.

Assay: raisers of Bmi1 knock-in reporter signal – mouse ES cells, Bmi1 luciferase knock-in, single point, esBAF inhibitor project, primary screen (AID 602393);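 also: 0% = median of the plate's neutral control wells and 100% = double that signal; a rise in the Bmi1 reporter signal indicates esBAF inhibition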
Conditions: 24 h, at 12.5 µM, stronger effect = higher value, 100% = twice the neutral-well signal

SMILES	reporter increase
O=C(NCCc1ccc(Cl)cc1)c1cccc(N2CCCC2=O)c1	54.9% (active)
COc1ccccc1S(=O)(=O)N[C@@H]1C=C[C@H](CC(=O)N2CCOCC2)O[C@@H]1CO	-2.3%
C[C@@H]1CN([C@@H](C)CO)C(=O)c2cc(NC(=O)Cc3ccccc3)ccc2O[C@@H](C)CCCCO[C@H]1CN(C)C(=O)Nc1cccc2ccccc12	1.67%
C/C=C/c1ccc2c(c1)O[C@H](CN(C)C(=O)CN(C)C)[C@H](C)CN([C@@H](C)CO)S2(=O)=O	0.684%
O=C(COC(=O)c1cc(=O)[nH]c2ccccc12)NCc1cccc(Cl)c1	-2.45%
COc1ccc(/C=C2/C(=O)N(c3ccccc3)N=C2C)c(OC)c1	-1.3%
CO[C@H]1CN(C)C(=O)c2cc(NC(=O)C3CC3)ccc2OC[C@H](C)N(CC2CCCC2)C[C@@H]1C	-2.34%
CC(C)Nc1nnc(SCC(=O)/C=C2\N(C)c3ccccc3C2(C)C)s1	-0.0975%
O=C(Nc1ccccc1)N1CCC(C(=O)N2CCN(Cc3ccccc3)CC2)CC1	12%
COc1cccc(CNC(=O)[C@@H]2[C@@H](CO)[C@@H]3Cn4c(ccc(-c5cccnc5)c4=O)[C@@H]3N2C)c1	0.488%
O=C(c1cc(-c2cccc(O)c2)on1)N1CCc2ccccc2C1	10.2%
O=C(NCc1cccnc1)C(=O)Nc1nc(-c2ccccc2)cs1	38.2%
COc1cc2ccccc2cc1C(=O)Nc1ccc(S(=O)(=O)Nc2cc(C)on2)cc1	5.76%
O=C(c1nnc(-c2ccc(Cl)cc2)o1)C1CCCC1	19.6%
CN1c2ccc(C3=CCCCC3)cc2[C@H]2[C@H](CCN2S(=O)(=O)c2ccccc2)[C@@H]1CO	3.61%
N/C(=N\OC(=O)/C=C/c1ccccc1)c1ccc(Br)cc1	23.9% (active)
CO[C@H]1CN(C)C(=O)c2cc(NC(=O)c3cc(C)on3)ccc2OC[C@H](C)N(C(C)=O)C[C@H]1C	0.72%
CCOC(=O)N1CCC(NC(=O)CCc2ccccc2)CC1	-4.64%
Cc1cc(C(=O)NCCc2ccc(Cl)cc2)n(-c2ccccc2)n1	-4.28%
O=C(Cc1ccncc1)NCC[C@@H]1CC[C@H](NC(=O)Nc2ccc(Cl)cc2)[C@@H](CO)O1	-1.9%
COc1ccccc1-c1noc(CSc2nc(C)cc(=O)[nH]2)n1	-5.13%
O=C(OCc1ccc(-c2ccccc2)cc1)c1cccc(O)c1	56.3% (active)
O=C(C[C@H]1C=C[C@@H](NS(=O)(=O)c2ccc(F)cc2)[C@@H](CO)O1)NC1CCC1	-2.06%
Cc1noc(C)c1S(=O)(=O)Nc1ccc2c(c1)C(=O)N([C@H](C)CO)C[C@@H](C)[C@@H](CN(C)Cc1ccccc1)OCCCC[C@@H](C)O2	3.09%

SMILES	reporter increase
COc1ccc(C(=O)Nc2ccnn2C2CCN(Cc3ccncc3)CC2)cc1	4.74%
C[C@@H]1CN([C@H](C)CO)C(=O)c2cc(-c3ccc(F)cc3)cnc2O[C@@H]1CN(C)C(=O)C1CCC1	-5.57%
Cc1c(C(=O)NCCN2CCOCC2)sc2nc(-c3ccc(F)cc3)cn12	2.29%
O=C(CCc1ccccc1)NNC(=O)COc1ccc(Cl)cc1	-7.85%
CC(=O)Nc1cccc(NC(=O)c2ccc3c(c2)CCN3S(C)(=O)=O)c1	2.43%
CCCC(=O)Nc1ccc2c(c1)OC[C@H](C)N(S(=O)(=O)c1cn(C)cn1)C[C@@H](C)[C@H](OC)CN(C)C2=O	-1.9%
Cc1ccc(C(=O)COC(=O)CCN2C(=O)C3C4CCC(C4)C3C2=O)cc1C (configuration not stated)	0.309%
Cc1ccc(NC(=O)c2ccc(Oc3ncccn3)cc2)cc1	34%
CCCCC(=O)Nc1cc(C)c2c(=O)oc3ccccc3c2n1	-4.09%
COc1ccc(-c2ccc3c(c2)O[C@H](CN(C)Cc2ccccc2C(=O)O)[C@H](C)CN([C@@H](C)CO)S3(=O)=O)cc1	4.05%
CCCNC(=O)Nc1ccc2c(c1)C(=O)N(C)C[C@@H](OC)[C@H](C)CN(C(=O)C1CCCCC1)[C@H](C)CO2	5.09%
CCC(=O)N1C[C@H]2[C@@H](c3ccccc31)[C@H](CO)N2Cc1ccccc1F	-1.5%
Cc1ccc(S(=O)(=O)NCC[C@@H]2CC[C@H](NC(=O)c3ccccn3)[C@H](CO)O2)cc1	1.61%
CC=Cc1ccc2n(c1=O)C[C@@H]1[C@@H](CO)[C@H](C(=O)NCCCN3CCOCC3)[C@H]2N1Cc1cocn1 (mixture of isomers)	-2.98%
CO[C@@H](CN(C)S(=O)(=O)c1ccc(F)cc1)[C@H](C)CN(C(=O)Nc1ccccc1F)[C@@H](C)CO	7.4%
O=c1c2cc(Br)ccc2nc(-c2cccc(Cl)c2)n1O	-7.05%
Cc1c(C(N)=O)sc2ncn(CCOc3ccccc3)c(=O)c12	16.1%
CCCn1c(C)cc(/C=C(\C#N)C(=O)OCC(=O)N(C)c2c(N)n(Cc3ccccc3)c(=O)[nH]c2=O)c1C	9.72%
O=C(NC1CCC1)[C@H]1[C@H](CO)[C@H]2Cn3c(ccc(-c4ccccc4)c3=O)[C@@H]1N2Cc1cocn1	12.8%
C[C@@H]1CCCCO[C@H](CN(C)C(=O)CCCN(C)C)[C@H](C)CN([C@@H](C)CO)C(=O)c2cc(NS(=O)(=O)c3ccc(Cl)cc3)ccc2O1	2.25%
Cc1noc(C)c1NC(=O)N[C@@H]1C=C[C@H](CC(=O)N2CCCCC2)O[C@H]1CO	-4.9%
Cc1ccc(NC(=O)c2cc3ccccc3o2)cc1	52.9% (active)
C/C=C/c1ccc([C@H]2[C@@H](C#N)N(C(=O)CN3CCOCC3)[C@@H]2CO)cc1	-3.67%
COc1ccc(NC(=O)Nc2cccc3c2O[C@H](CN(C)Cc2ccc(Cl)c(Cl)c2)[C@H](C)CN([C@@H](C)CO)C3=O)cc1	4.75%

SMILES	reporter increase
CC(Sc1ncnc2c1cnn2-c1ccccc1)C(=O)Nc1ccc(N2CCOCC2)cc1 (configuration not stated)	13.9%
Cc1cccc(C)c1NC(=O)COC(=O)c1c(C)nn(-c2ccccc2)c1C	-0.0425%
O=C1C(Cc2ccc(O)cc2)NC(=S)N1Cc1ccccc1 (configuration not stated)	-6.04%
COc1ccccc1Nc1ncnc2c1oc1ccccc12	75.2% (active)
O=C(COC(=O)C1CCCO1)Nc1nc(-c2ccc(F)cc2)cs1 (configuration not stated)	49.2% (active)
COc1ccccc1C(=O)NC(=S)Nc1ccc(N2CCOCC2)cc1	25.5%
COCCCNc1ccn2nc(-c3ccc(CC(C)C)cc3)cc2n1	24.7%
COCC(=O)Nc1ccc2c(c1)C(=O)N(C)C[C@@H](OC)[C@H](C)CN(C(=O)c1ccccn1)[C@@H](C)CO2	4.23%
O=S(=O)(Nc1ccc2nc(-c3ccco3)[nH]c2c1)c1ccccc1	60.3% (active)
Cc1ccc(-c2noc(CNC(=O)c3ccoc3C)n2)cc1	1.49%
CS(=O)(=O)N1CCc2cc(C(=O)Nc3ccccc3)ccc21	47.5% (active)
O=C(NCC(=O)N1CCN(c2ccccc2F)CC1)c1cccs1	28.1%
O=C(NCc1cn2ccsc2n1)Nc1cccc(Cl)c1	28.5%
COc1cccc(C(=O)Nc2ccc3c(c2)C(=O)N(C)[C@@H]2CC[C@H](CC(=O)NCCCN4CCOCC4)O[C@H]2CO3)c1	6.81%
C[C@H]1CN([C@@H](C)CO)C(=O)Cc2cc(NC(=O)Nc3cccc4ccccc34)ccc2O[C@@H]1CN(C)C	-2.18%
CC(=O)Nc1ccc(C(=O)CSc2nc3ccc(C)cc3[nH]2)cc1	1.14%
Clc1ccc(-c2csc(-c3ccncc3)n2)cc1	51.5% (active)
CC1CCN(C(NC(=O)c2ccco2)C(=O)c2ccccc2)CC1 (configuration not stated)	-0.711%
CC(C)c1ccc(NC(=O)Cn2ncc3ccccc32)cc1	61.7% (active)
CC(C)n1c(=O)[nH]c2cc(C(=O)Nc3ccccc3)ccc21	46.7% (active)
O=C(NC(Cc1c[nH]c2ccccc12)C(=O)N/N=C/c1ccc(Br)cc1)c1cccs1 (configuration not stated)	4.44%
CC(=O)Nc1ccc(/C=N/NC(=O)c2cccs2)cc1	48.3% (active)
COc1ccccc1-c1cnc2c(c1)C(=O)N([C@H](C)CO)C[C@H](C)[C@H](CN(C)C(=O)CN(C)C)O2	-4.34%
CCS(=O)(=O)n1nc(-c2ccccc2)nc1SCc1ccccc1	45.9% (active)
